# Source: PubChem BioAssay AID1159580 (chemical genetic matrix, 2015)
# The campaign covered roughly 5,500 compounds. About 2,000 (36%) were called active. Roughly 18% stayed inconclusive and do not appear here. This is one part of the list. Values without a mark were called inactive. Cut-off read from the data, not from the text of the source: active = normalized growth mostly below about 0.91 (no sharp cut-off); inconclusive = no clear call, values can overlap the other calls; inactive = mostly above about 0.92.
# Assay: chemical genetic growth profiling, strain panel (AID 1159580);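 note: tested at 20 µM; growth read once vehicle control cultures reached saturation at 30 °C; 1 = growth at the plate median or of vehicle wells; lower values mean less growth of the strain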
# Settings: growth OD
smiles,measurement,setting,value
CCCCCCCCCCCCC[N+](C)(C)Cc1ccccc1,normalized growth,"S. cerevisiae deletion strains, locus YJR075W, strain HOC1, hits give low values",0.0621 (active)
same,normalized growth,"S. cerevisiae deletion strains, locus YKL009W, strain mrt4, hits give low values",0.102 (active)
same,normalized growth,"S. cerevisiae deletion strains, locus YKL068W, hits give low values",0.0707 (active)
same,normalized growth,"S. cerevisiae deletion strains, locus YKL085W, strain MDH1 (second series), hits give low values",0.0622 (active)
same,normalized growth,"S. cerevisiae deletion strains, locus YKL085W, strain MDH1, hits give low values",0.0622 (active)
same,normalized growth,"S. cerevisiae deletion strains, locus YKL160W, strain elf1, hits give low values",0.0609 (active)
same,normalized growth,"S. cerevisiae deletion strains, locus YKL190W, strain CNB1, hits give low values",0.0462 (active)
same,normalized growth,"S. cerevisiae deletion strains, locus YKR001C, strain vps1, hits give low values",0.0665 (active)
same,normalized growth,"S. cerevisiae deletion strains, locus YKR026C, strain gcn3, hits give low values",0.0645 (active)
same,normalized growth,"S. cerevisiae deletion strains, locus YKR091W, strain srl3, hits give low values",0.0591 (active)
same,normalized growth,"S. cerevisiae deletion strains, locus YLL001W, strain dnm1, hits give low values",0.0643 (active)
same,normalized growth,"S. cerevisiae deletion strains, locus YLL026W, hits give low values",0.0581 (active)
same,normalized growth,"S. cerevisiae deletion strains, locus YLL041C, strain sdh2, hits give low values",0.0534 (active)
same,normalized growth,"S. cerevisiae deletion strains, locus YLR027C, strain aat2, hits give low values",0.0632 (active)
same,normalized growth,"S. cerevisiae deletion strains, locus YLR039C, strain RIC1, hits give low values",0.0768 (active)
same,normalized growth,"S. cerevisiae deletion strains, locus YLR058C, strain SHM2, hits give low values",0.0468 (active)
same,normalized growth,"S. cerevisiae deletion strains, locus YLR102C, strain apc9, hits give low values",0.0591 (active)
same,normalized growth,"S. cerevisiae deletion strains, locus YLR113W, strain HOG1, hits give low values",0.115 (active)
same,normalized growth,"S. cerevisiae deletion strains, locus YLR221C, strain rsa3, hits give low values",0.0601 (active)
same,normalized growth,"S. cerevisiae deletion strains, locus YLR258W, strain gsy2, hits give low values",0.0594 (active)
same,normalized growth,"S. cerevisiae deletion strains, locus YLR262C, strain YPT6 (second series), hits give low values",0.0813 (active)
same,normalized growth,"S. cerevisiae deletion strains, locus YLR262C, strain YPT6, hits give low values",0.0988 (active)
same,normalized growth,"S. cerevisiae deletion strains, locus YLR268W, strain sec22, hits give low values",0.0715 (active)
same,normalized growth,"S. cerevisiae deletion strains, locus YLR320W, strain mms22, hits give low values",0.0747 (active)
same,normalized growth,"S. cerevisiae deletion strains, locus YLR330W, strain CHS5, hits give low values",0.0507 (active)
same,normalized growth,"S. cerevisiae deletion strains, locus YLR342W, strain FKS1 (second series), hits give low values",0.0621 (active)
same,normalized growth,"S. cerevisiae deletion strains, locus YLR342W, strain FKS1, hits give low values",0.0644 (active)
same,normalized growth,"S. cerevisiae deletion strains, locus YLR357W, strain rsc2, hits give low values",0.114 (active)
same,normalized growth,"S. cerevisiae deletion strains, locus YLR370C, strain arc18, hits give low values",0.0615 (active)
same,normalized growth,"S. cerevisiae deletion strains, locus YLR371W, strain rom2, hits give low values",0.0625 (active)
same,normalized growth,"S. cerevisiae deletion strains, locus YLR384C, strain iki3, hits give low values",0.0574 (active)
same,normalized growth,"S. cerevisiae deletion strains, locus YLR418C, strain cdc73, hits give low values",0.0973 (active)
same,normalized growth,"S. cerevisiae deletion strains, locus YML016C, strain PPZ1, hits give low values",0.0455 (active)
same,normalized growth,"S. cerevisiae deletion strains, locus YML032C, strain rad52, hits give low values",0.0731 (active)
same,normalized growth,"S. cerevisiae deletion strains, locus YML120C, strain ndi1, hits give low values",0.0563 (active)
same,normalized growth,"S. cerevisiae deletion strains, locus YML124C, strain tub3, hits give low values",0.0618 (active)
same,normalized growth,"S. cerevisiae deletion strains, locus YMR058W, strain fet3, hits give low values",0.064 (active)
same,normalized growth,"S. cerevisiae deletion strains, locus YMR078C, strain ctf18, hits give low values",0.0768 (active)
same,normalized growth,"S. cerevisiae deletion strains, locus YMR125W, strain sto1, hits give low values",0.0739 (active)
same,normalized growth,"S. cerevisiae deletion strains, locus YMR129W, hits give low values",0.0593 (active)
same,normalized growth,"S. cerevisiae deletion strains, locus YMR205C, strain PFK2, hits give low values",0.0873 (active)
same,normalized growth,"S. cerevisiae deletion strains, locus YMR223W, strain ubp8, hits give low values",0.0651 (active)
same,normalized growth,"S. cerevisiae deletion strains, locus YMR231W, strain pep5, hits give low values",0.0683 (active)
same,normalized growth,"S. cerevisiae deletion strains, locus YMR307W, strain GAS1, hits give low values",0.11 (active)
same,normalized growth,"S. cerevisiae deletion strains, locus YNL067W, strain RPL9B, hits give low values",0.0494 (active)
same,normalized growth,"S. cerevisiae deletion strains, locus YNL071W, strain lat1, hits give low values",0.0572 (active)
same,normalized growth,"S. cerevisiae deletion strains, locus YNL128W, strain TEP1, hits give low values",0.0628 (active)
same,normalized growth,"S. cerevisiae deletion strains, locus YNL153C, strain GIM3, hits give low values",0.0486 (active)
same,normalized growth,"S. cerevisiae deletion strains, locus YNL183C, strain NPR1, hits give low values",-0.00105 (active)
same,normalized growth,"S. cerevisiae deletion strains, locus YNL209W, strain ssb2, hits give low values",0.0596 (active)
same,normalized growth,"S. cerevisiae deletion strains, locus YNL233W, strain BNI4, hits give low values",0.0559 (active)
same,normalized growth,"S. cerevisiae deletion strains, locus YNL248C, strain rpa49, hits give low values",0.0866 (active)
same,normalized growth,"S. cerevisiae deletion strains, locus YNL250W, strain rad50, hits give low values",0.107 (active)
same,normalized growth,"S. cerevisiae deletion strains, locus YNL271C, strain bni1, hits give low values",0.0664 (active)
same,normalized growth,"S. cerevisiae deletion strains, locus YNL298W, strain CLA4, hits give low values",0.0607 (active)
same,normalized growth,"S. cerevisiae deletion strains, locus YNL307C, strain MCK1, hits give low values",0.0673 (active)
same,normalized growth,"S. cerevisiae deletion strains, locus YNL322C, strain KRE1 (second series), hits give low values",0.0716 (active)
same,normalized growth,"S. cerevisiae deletion strains, locus YNR049C, strain mso1, hits give low values",0.0569 (active)
same,normalized growth,"S. cerevisiae deletion strains, locus YNR052C, strain pop2, hits give low values",0.0607 (active)
same,normalized growth,"S. cerevisiae deletion strains, locus YOL006C, strain TOP1, hits give low values",0.101 (active)
same,normalized growth,"S. cerevisiae deletion strains, locus YOL012C, strain htz1",0.22
same,normalized growth,"S. cerevisiae deletion strains, locus YOL147C, strain pex11, hits give low values",0.0664 (active)
same,normalized growth,"S. cerevisiae deletion strains, locus YOR001W, strain rrp6, hits give low values",0.0665 (active)
same,normalized growth,"S. cerevisiae deletion strains, locus YOR061W, strain CKA2, hits give low values",0.0452 (active)
same,normalized growth,"S. cerevisiae deletion strains, locus YOR069W, strain VPS5, hits give low values",0.0467 (active)
same,normalized growth,"S. cerevisiae deletion strains, locus YOR070C, strain gyp1, hits give low values",0.0668 (active)
same,normalized growth,"S. cerevisiae deletion strains, locus YOR080W, strain dia2, hits give low values",0.0657 (active)
same,normalized growth,"S. cerevisiae deletion strains, locus YOR083W, strain WHI5, hits give low values",0.0673 (active)
same,normalized growth,"S. cerevisiae deletion strains, locus YOR106W, strain vam3, hits give low values",0.0651 (active)
same,normalized growth,"S. cerevisiae deletion strains, locus YOR136W, strain idh2, hits give low values",0.0728 (active)
same,normalized growth,"S. cerevisiae deletion strains, locus YOR144C, strain elg1, hits give low values",0.0629 (active)
same,normalized growth,"S. cerevisiae deletion strains, locus YOR184W, strain ser1, hits give low values",0.0779 (active)
same,normalized growth,"S. cerevisiae deletion strains, locus YOR231W, strain MKK1, hits give low values",0.103 (active)
same,normalized growth,"S. cerevisiae deletion strains, locus YOR265W, strain rbl2, hits give low values",0.0552 (active)
same,normalized growth,"S. cerevisiae deletion strains, locus YOR270C, strain vph1, hits give low values",0.0971 (active)
same,normalized growth,"S. cerevisiae deletion strains, locus YOR290C, strain snf2, hits give low values",0.0603 (active)
same,normalized growth,"S. cerevisiae deletion strains, locus YOR316C, strain cot1, hits give low values",0.0576 (active)
same,normalized growth,"S. cerevisiae deletion strains, locus YPL051W, strain arl3, hits give low values",0.0609 (active)
same,normalized growth,"S. cerevisiae deletion strains, locus YPL055C, strain LGE1, hits give low values",0.0695 (active)
same,normalized growth,"S. cerevisiae deletion strains, locus YPL078C, strain atp4, hits give low values",0.0642 (active)
same,normalized growth,"S. cerevisiae deletion strains, locus YPL106C, strain sse1, hits give low values",0.0953 (active)
same,normalized growth,"S. cerevisiae deletion strains, locus YPL240C, strain hsp82, hits give low values",0.0558 (active)
same,normalized growth,"S. cerevisiae deletion strains, locus YPL256C, strain CLN2, hits give low values",0.111 (active)
same,normalized growth,"S. cerevisiae deletion strains, locus YPR119W, strain clb2, hits give low values",0.0637 (active)
same,normalized growth,"S. cerevisiae deletion strains, locus YPR141C, strain kar3, hits give low values",0.0734 (active)
same,normalized growth,"S. cerevisiae deletion strains, locus YPR163C, strain tif3, hits give low values",0.0705 (active)
same,normalized growth,"S. cerevisiae deletion strains, locus YPR167C, strain met16, hits give low values",0.063 (active)
same,normalized growth,"S. cerevisiae deletion strains, strain wtn01, hits give low values",0.067 (active)
same,normalized growth,"S. cerevisiae strains, strain wild type, hits give low values",0.0467 (active)
